Experimental data reported in PubChem BioAssay.
Calls of active or inactive are those of the source.

Assays:
[1] = E. coli DRC41 culture turbidity changes, primary screen, E. coli filamentation inducer project, strain DRC41, OD650, 48 h (AID 1152);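 also: E. coli MC1000 strain DRC41 lacking acrAB efflux pump and sulA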; conditions: E. coli DRC41 (acrAB sulA), higher = more signal, called active from +8 up or from −8 down
[2] = small-molecule binders of probe aLefty1, primary screen, biochemical, small-molecule microarray, 635/667 nm fluorescence (AID 1153); conditions: higher = more signal;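 also: score merges spot fluorescence with signal-to-noise ratio from the scanned slide images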
[3] = PSAC antagonists in infected red cells, primary screen, cell-based, P. falciparum Indochina, OD700, 1 h (AID 1154); conditions: P. falciparum Indochina infected RBC osmotic lysis, higher = more signal, called active from +8 up or from −8 down
[4] = PSAC antagonists in infected red cells, primary screen, cell-based, P. falciparum Indochina, OD700, 2 h (AID 1155);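 also: lysis reports solute entry through the parasite surface anion channel PSAC; channel blockers reduce lysis of infected cells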; conditions: P. falciparum Indochina infected erythrocytes, osmotic lysis OD700; higher = more signal, called active from +8 up or from −8 down
[5] = osmotic lysis modulators in infected erythrocytes, primary screen, PSAC antagonist project, cell-based, P. falciparum Indochina, OD700, 3 h (AID 1156); conditions: higher = more signal, called active from +8 up or from −8 down
[6] = PSAC antagonists in infected red cells, primary screen, cell-based, P. falciparum Indochina, OD700, 18 h (AID 1157); conditions: P. falciparum Indochina infected erythrocytes, osmotic lysis OD700, 18 h; higher = more signal, called active from +8 up or from −8 down
[7] = modulators of S6 phosphorylation in cells, primary screen, cell-based, A549, cytoblot, luminescence, serum-stimulated (AID 1158); conditions: A549 phospho-S6 cytoblot, 5 h, higher = more signal;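 also: serum-stimulated A549 lung adenocarcinoma cells; signal is phosphorylated S6 detected by cytoblot immunostaining with HRP secondary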
[8] = target: NADPH oxidase 2 (Homo sapiens) (UniProt P04839); test: NOX2-dependent H2O2 signal modulators, primary screen, NOX inhibitor project, cell-based, HEK293-NOX2, PMA-stimulated, Amplex Red fluorescence (AID 1159); conditions: 45 min, higher = more signal, called active from +8 up or from −8 down; also: test concentration not given here
Sequence of NADPH oxidase 2 (Homo sapiens) (P04839 whole entry, looked up): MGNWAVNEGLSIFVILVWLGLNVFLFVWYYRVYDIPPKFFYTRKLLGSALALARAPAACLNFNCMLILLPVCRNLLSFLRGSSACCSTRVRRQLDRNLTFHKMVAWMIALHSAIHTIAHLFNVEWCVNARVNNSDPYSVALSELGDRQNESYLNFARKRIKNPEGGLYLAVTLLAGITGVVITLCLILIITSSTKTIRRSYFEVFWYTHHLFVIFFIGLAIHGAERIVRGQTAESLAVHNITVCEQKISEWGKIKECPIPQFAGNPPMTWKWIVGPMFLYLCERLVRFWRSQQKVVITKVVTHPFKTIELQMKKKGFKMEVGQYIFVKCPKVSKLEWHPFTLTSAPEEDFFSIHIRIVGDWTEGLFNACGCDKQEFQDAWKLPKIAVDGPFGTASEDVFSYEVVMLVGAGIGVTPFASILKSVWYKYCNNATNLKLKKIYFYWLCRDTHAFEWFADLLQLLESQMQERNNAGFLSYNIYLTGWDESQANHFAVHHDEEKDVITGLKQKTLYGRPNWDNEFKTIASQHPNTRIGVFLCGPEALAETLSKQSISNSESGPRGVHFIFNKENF

[9] = target: NADPH oxidase 4 (Homo sapiens) (UniProt Q9NPH5); test: NOX4-dependent H2O2 signal modulators, primary screen, NOX inhibitor project, cell-based, HEK293-NOX4, tetracycline-induced, Amplex Red fluorescence (AID 1160); conditions: 45 min, higher = more signal, called active from +8 up or from −8 down
Sequence of NADPH oxidase 4 (Homo sapiens) (Q9NPH5 whole entry, looked up): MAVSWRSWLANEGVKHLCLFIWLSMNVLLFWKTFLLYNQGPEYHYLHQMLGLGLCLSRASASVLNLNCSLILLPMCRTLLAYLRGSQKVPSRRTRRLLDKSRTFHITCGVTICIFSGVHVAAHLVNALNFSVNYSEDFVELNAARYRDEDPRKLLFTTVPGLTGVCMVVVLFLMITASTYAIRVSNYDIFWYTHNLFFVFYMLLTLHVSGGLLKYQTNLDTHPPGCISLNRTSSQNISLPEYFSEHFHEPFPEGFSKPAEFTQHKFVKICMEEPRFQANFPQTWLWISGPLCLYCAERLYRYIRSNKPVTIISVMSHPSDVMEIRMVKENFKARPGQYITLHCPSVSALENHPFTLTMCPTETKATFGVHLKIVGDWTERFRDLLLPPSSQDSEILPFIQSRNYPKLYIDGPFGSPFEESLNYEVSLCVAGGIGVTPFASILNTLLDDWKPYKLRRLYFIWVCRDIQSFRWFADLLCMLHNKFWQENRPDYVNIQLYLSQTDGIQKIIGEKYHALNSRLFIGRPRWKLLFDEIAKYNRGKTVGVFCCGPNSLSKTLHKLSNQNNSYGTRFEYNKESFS

[10] = target: NADPH oxidase 5 (Homo sapiens) (UniProt Q96PH1); test: NOX5-dependent H2O2 signal modulators, primary screen, NOX inhibitor project, cell-based, HEK293-NOX5, Amplex Red fluorescence (AID 1161); conditions: HEK293-NOX5, ionomycin, 45 min, higher = more signal
Sequence of NADPH oxidase 5 (Homo sapiens) (Q96PH1 whole entry, looked up): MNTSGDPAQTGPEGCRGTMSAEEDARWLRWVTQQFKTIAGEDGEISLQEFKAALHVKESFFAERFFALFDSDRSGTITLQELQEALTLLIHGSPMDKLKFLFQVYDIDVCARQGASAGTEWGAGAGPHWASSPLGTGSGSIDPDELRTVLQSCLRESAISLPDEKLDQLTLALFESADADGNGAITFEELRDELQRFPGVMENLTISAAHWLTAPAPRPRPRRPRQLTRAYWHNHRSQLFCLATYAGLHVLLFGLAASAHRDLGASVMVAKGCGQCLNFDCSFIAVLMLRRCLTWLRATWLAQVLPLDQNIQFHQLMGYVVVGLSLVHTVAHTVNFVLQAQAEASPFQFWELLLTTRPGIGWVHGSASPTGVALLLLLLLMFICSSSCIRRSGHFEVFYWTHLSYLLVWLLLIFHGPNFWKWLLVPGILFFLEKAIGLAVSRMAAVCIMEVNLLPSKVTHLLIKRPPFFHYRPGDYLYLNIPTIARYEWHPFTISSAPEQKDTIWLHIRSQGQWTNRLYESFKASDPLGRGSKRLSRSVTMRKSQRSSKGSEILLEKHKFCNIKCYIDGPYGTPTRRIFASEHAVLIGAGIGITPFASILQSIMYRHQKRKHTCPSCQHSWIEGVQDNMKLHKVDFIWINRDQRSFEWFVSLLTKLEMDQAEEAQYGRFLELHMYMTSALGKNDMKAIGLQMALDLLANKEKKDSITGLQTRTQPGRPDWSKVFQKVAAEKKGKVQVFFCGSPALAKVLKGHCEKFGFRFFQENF

[11] = A549 cell viability effects, profiling panel, calcein-AM fluorescence, 48 h, basal (AID 1162); conditions: higher = more signal; also: test concentration not given here
[12] = adipocyte viability effects, profiling panel, cell-based, 3T3-L1 adipocytes, calcein-AM fluorescence, 48 h, basal (AID 1163); conditions: 3T3-L1 adipocytes viability, higher = more signal; also: test concentration not given here
[13] = HepG2 cell viability effects, profiling panel, calcein-AM fluorescence, 48 h, basal (AID 1164); conditions: higher = more signal; also: test concentration not given here
[14] = MM1S cell viability effects, profiling panel, calcein-AM fluorescence, 48 h, basal (AID 1165); conditions: higher = more signal;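 also: viability of MM1S multiple myeloma cells under basal unstimulated conditions; test concentration not given here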
[15] = basal RPMI8226 viability, no added stimulus, profiling panel, cell-based, calcein-AM fluorescence, 48 h, PK04 Diversity Set (AID 1166); conditions: RPMI8226 myeloma viability, higher = more signal;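 also: cells grown under basal conditions without added stimulus; test concentration not given here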
[16] = basal HepG2 mitochondrial membrane potential changes, profiling panel, cell-based, JC-1 fluorescence, 24 h, 100 nL compound (AID 1167); conditions: higher = more signal; also: test concentration not given here
[17] = basal 3T3-L1 adipocyte mitochondrial potential changes, profiling panel, cell-based, JC-1 fluorescence, 3T3-L1 adipocytes, 24 h, 100 nL compound (AID 1168); conditions: JC-1 mitochondrial fluorescence, higher = more signal, called active from +8 up or from −8 down; also: test concentration not given here
[18] = basal RPMI8226 mitochondrial membrane potential changes, profiling panel, cell-based, JC-1 fluorescence, 24 h, 100 nL compound (AID 1169); conditions: RPMI8226 myeloma, JC-1 mitochondrial potential fluorescence, higher = more signal; also: test concentration not given here
[19] = basal MM1S mitochondrial membrane potential changes, profiling panel, cell-based, JC-1 fluorescence, 24 h, 100 nL compound (AID 1170); conditions: higher = more signal; also: test concentration not given here
[20] = A549 lung cancer cell viability effects, profiling panel, resazurin fluorescence, 24 h, PK04 Diversity Set (AID 1171); conditions: higher = more signal, called active from +8 up or from −8 down; also: test concentration not given here

Compound	z-score [1]	composite z-score [2]	z-score [3]	z-score [4]	z-score [5]	z-score [6]	z-score [7]	z-score [8]	z-score [9]	z-score [10]	z-score [11]	z-score [12]	z-score [13]	z-score [14]	z-score [15]	z-score [16]	z-score [17]	z-score [18]	z-score [19]	z-score [20]
CCOC(=O)C1=CCC(c2ccncc2)N(S(=O)(=O)c2ccc(C)cc2)C1 (stereo not given)	0.149 (inactive)	0.13	4.24 (inactive)	1.29 (inactive)	0.488 (inactive)	0.953 (inactive)	-0.0707	0.168 (inactive)	0.432 (inactive)	0.0402	-1.72	-0.784	-1.37	-2.28	-1.31	-1.41	0.561 (inactive)	0.115	-1.61	-0.44 (inactive)
CO[C@H]1O[C@H](CO)[C@@H](OC(=O)Nc2cccc(F)c2)[C@H](OC(=O)c2cc3ccccc3[nH]2)[C@H]1OC(=O)c1cc2ccccc2[nH]1	0.378 (inactive)	-0.0412	0.694 (inactive)	-1.02 (inactive)	-0.0952 (inactive)	-0.908 (inactive)	2.06	-2.38 (inactive)	-0.453 (inactive)	-3.81	1.16	0.437	0.387	0.0134	0.804	-1.56	2.42 (inactive)	-0.397	-0.415	-2.49 (inactive)
C=CCOC(=O)[C@H]1[C@@H]2C(=O)O[C@@H](c3ccccc3)[C@@H](c3ccccc3)N2[C@@H](c2ccc(OCCOC(=O)[C@H]3C[C@H]4C(=O)NCC(=O)N4[C@H]3c3ccc(O)cc3)cc2)[C@]12C(=O)Nc1ccccc12	0.141 (inactive)	1.09	2.42 (inactive)	1.3 (inactive)	2.3 (inactive)	0.987 (inactive)	-0.295	2.06 (inactive)	-0.365 (inactive)	0.00131	-0.759	0.645	-1.05	0.117	-0.259	-1.42	0.962 (inactive)	-0.356	-0.821	0.729 (inactive)
O=C1O[C@H](c2ccccc2)[C@H](c2ccccc2)N2[C@H]1[C@@H](C(=O)O)[C@]1(C(=O)Nc3ccccc31)[C@H]2c1ccc(OCCO)cc1	0.368 (inactive)	0.183	3.81 (inactive)	0.173 (inactive)	-0.776 (inactive)	0.124 (inactive)	-0.412	0.388 (inactive)	1.09 (inactive)	0.958	-0.29	1.11	-0.119	0.338	-2.44	-0.706	0.254 (inactive)	-0.295	0.0484	0.683 (inactive)
O=C1C2C=CC(C(O)C3CCCCC3)N(Nc3ccccc3F)C2C(=O)N1c1ccccc1 (stereo not given)	0.128 (inactive)	0.483	1.11 (inactive)	0.304 (inactive)	2.77 (inactive)	-0.743 (inactive)	2.15	-2.64 (inactive)	-4.15 (inactive)	-4.19	-0.112	0.1	-0.528	0.345	-0.925	-0.804	-0.865 (inactive)	-0.224	-0.433	-0.852 (inactive)
Cc1ccc(S[C@]2(C(=O)NCCN3CCOCC3)CC(=O)N(C(C)C)[C@@H]2c2ccc(CO)cc2I)cc1	3.66 (inactive)	0.11	7.56 (inactive)	0.308 (inactive)	0.651 (inactive)	-0.511 (inactive)	1.86	-0.491 (inactive)	-1.24 (inactive)	1.07	2.91	0.557	2.66	-2.39	-1.47	1.64	0.604 (inactive)	-1.01	-0.635	-1.13 (inactive)
O=C(CS)NCCCCCCNC(=O)[C@H]1C[C@H]2C(=O)NCC(=O)N2[C@H]1c1cccc(OCCO)c1	0.838 (inactive)	0.0797	2.16 (inactive)	-0.151 (inactive)	-1.92 (inactive)	-1.36 (inactive)	0.21	2.14 (inactive)	1.22 (inactive)	0.769	-0.109	1.18	-0.232	-0.436	-1.09	-0.407	0.225 (inactive)	0.211	-0.497	-0.15 (inactive)
CC1CC/C=C\[C@H]2OC34C=CCN(CCN5CCOCC5)C(=O)[C@H]3N(C(CO)C(C)C)C(=O)[C@@H]4C2C(=O)O1 (stereo not given in full)	-0.481 (inactive)	-0.247	1.94 (inactive)	-0.184 (inactive)	0.927 (inactive)	0.233 (inactive)	-0.69	1.13 (inactive)	-0.728 (inactive)	1.91	0.0685	-1.26	0.545	-0.515	0.0582	-0.989	-0.161 (inactive)	0.19	-0.308	-0.37 (inactive)
C=CCOC(=O)[C@@H]1[C@H]2C(=O)O[C@H](c3ccccc3)[C@H](c3ccccc3)N2[C@H](c2ccc(OCCOC(=O)[C@@H]3C[C@@H]4C(=O)N[C@@H](CC(C)C)C(=O)N4[C@@H]3c3ccc(O)cc3)cc2)[C@@]12C(=O)Nc1ccc(I)cc12	0.928 (inactive)	1.58	1.5 (inactive)	0.9 (inactive)	4.25 (inactive)	0.718 (inactive)	0.0764	0.485 (inactive)	0.64 (inactive)	0.839	-0.226	0.175	-0.0024	0.26	1.31	-1.61	0.872 (inactive)	-0.575	-0.925	0.595 (inactive)
